Experimental data as given in PubChem BioAssay (NCI).
“And” between values parts separate entries of the source, which are not always exact repeats. Equal entries are not always repeated. The panel holds about 79,000 compounds, 15% with a hit somewhere; the sample as a whole holds those more often. More than one record can exist for a structure, and the calls need not agree. The source made the active and inactive calls. Cut-off read from the data, not from the text of the source: active = growth inhibition above about 70%; inactive = the rest.

Test: NCI Yeast Anticancer Drug Screen. Data for the sgs1 mgt1 strain (AID 161);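 note: 0% = growth of cultures given vehicle only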
Conditions: S. cerevisiae sgs1 mgt1 strain, at 50.0 µM, stronger effect = higher value
Procedure, shortened: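 Test agents were incubated with a DNA-repair-mutant yeast strain. Growth was then read and compared against vehicle-treated controls.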

For `O=[As]c1ccc(C(=O)O)cc1` (stereo not given), which growth inhibition is on record?
Its growth inhibition is 0.2% (inactive).

For `CCCC[As](CCCC)SC1OC(COC(C)=O)C(OC(C)=O)C(OC(C)=O)C1OC(C)=O` (stereo not given), which growth inhibition is on record?
Its growth inhibition is 98.8% (active).

With `O=C([O-])c1ccccc1Nc1ccccn1.O=C([O-])c1ccccc1Nc1ccccn1.[Ni+2]` as the compound, how does the growth inhibition read?
The growth inhibition was -15.6% (inactive).

With `Nc1cc(N)c([N+](=O)[O-])cc1[N+](=O)[O-]` as the compound, how does the growth inhibition read?
The growth inhibition was 14.1% (inactive).

Which growth inhibition does the source give for `C(#CCN1CCCCCC1)CN1CCCCCC1` here?
The growth inhibition was 0.05% (inactive).

With `Cc1ccc(OP(=O)(Oc2ccc(C)c(C)c2)Oc2ccc(C)c(C)c2)cc1C` as the compound, how does the growth inhibition read?
Its growth inhibition is -9.15% (inactive).

With `CCCCC(CC)C(=O)O` (stereo not given) as the compound, how does the growth inhibition read?
Its growth inhibition is -1.65% (inactive) and -1.3% (inactive).

With `Nc1ncnc2c1ncn2C1OC(CO)C2NP(=O)(N(CCCl)CCCl)OC21` (stereo not given) as the compound, how does the growth inhibition read?
The growth inhibition was -22.1% (inactive) and -19.3% (inactive).

Which growth inhibition does the source give for `NCCN.NCCN.[Cl-].[O]=[Re]=[O]` here?
The growth inhibition was 6.4% (inactive).

For `Br[CH](Br)[Hg][c]1ccccc1`, which growth inhibition is on record?
Its growth inhibition is 94.3% (active).

For `CCCCOC1OCN(C2CCCCC2)CC1(C)C` (stereo not given), which growth inhibition is on record?
The growth inhibition was 27.5% (inactive).

With `O=C(NP(=O)(N1CC1)N1CC1)c1cc(I)ccc1I` as the compound, how does the growth inhibition read?
The growth inhibition was 1.25% (inactive).

For `Cc1cc(N(C)CCCl)ccc1N=Nc1ccccc1C(=O)O`, which growth inhibition is on record?
Its growth inhibition is 36.8% (inactive).

Which growth inhibition does the source give for `CCCOC(=O)c1cncn1C(C)c1ccccc1` (stereo not given) here?
Its growth inhibition is 37.5% (inactive).

For `CC[N+]1(CC)CC[N+](CC)(CC)CC1`, which growth inhibition is on record?
The growth inhibition was 25.8% (inactive).

Which growth inhibition does the source give for `NC(N)=N/N=C/C(=N\N=C(N)N)C(O)C(O)C(O)C(O)CO` (stereo not given) here?
The growth inhibition was -16.1% (inactive) and 31.9% (inactive).

For `N.O=S(=O)(O)O.[Al]`, which growth inhibition is on record?
Its growth inhibition is 4.85% (inactive).

Which growth inhibition does the source give for `CC(C)OC(=S)S.[Cu+2]` here?
Its growth inhibition is -2.4% (inactive).

Which growth inhibition does the source give for `CC1=CC(C(=O)O)P(C)(=O)C1` (stereo not given) here?
The growth inhibition was -12.3% (inactive).

For `C[CH2][Sn]([CH2]C)([n]1c(C)nc2ccccc21)[n]1c(C)nc2ccccc21`, which growth inhibition is on record?
Its growth inhibition is -19.3% (inactive).

With `CCC[As](=O)(O)CC(C)C` as the compound, how does the growth inhibition read?
Its growth inhibition is -4.9% (inactive).

Which growth inhibition does the source give for `C1CC[N-]CC1.C1CC[N-]CC1.[Cl][Pd][Cl]` here?
Its growth inhibition is 13% (inactive).

With `O=C(O)c1ccccc1` as the compound, how does the growth inhibition read?
The growth inhibition was -14.8% (inactive) and 33.1% (inactive).

For `O=C(CCl)Oc1ccccc1Cl`, which growth inhibition is on record?
The growth inhibition was -31.1% (inactive).

With `N#CCCCBr` as the compound, how does the growth inhibition read?
Its growth inhibition is 7.2% (inactive).

With `CCCCOCN(COCCCC)C(C)Cc1ccccc1` (stereo not given) as the compound, how does the growth inhibition read?
The growth inhibition was -12.5% (inactive).

With `CC(O)CN(CCN(CC(C)O)CC(C)O)CC(C)O.O=[N+]([O-])O.[Cu+2]` (stereo not given) as the compound, how does the growth inhibition read?
The growth inhibition was -27.2% (inactive).

Which growth inhibition does the source give for `CC1CCC(OC(=O)CCl)CC1` (stereo not given) here?
Its growth inhibition is 13.3% (inactive).

With `O=[N+]([O-])c1ccc(CCl)cc1` as the compound, how does the growth inhibition read?
Its growth inhibition is 10.7% (inactive).

Which growth inhibition does the source give for `CCN(CC)CCN(Cc1ccccc1)C(=O)C(O)(c1ccccc1)c1ccccc1` here?
The growth inhibition was -4.05% (inactive).

Which growth inhibition does the source give for `[Cl][Sn]([Cl])([c]1ccccc1)[c]1ccccc1` here?
The growth inhibition was 41.5% (inactive) and 95.1% (active).

For `O=NN1CCNCC1`, which growth inhibition is on record?
The growth inhibition was -16.7% (inactive) and -13.2% (inactive).

Which growth inhibition does the source give for `C=C(C)C(=O)OCC12CCC(C)=CC1OC1C(=O)C(OC(=O)C(=C)C)C2(C)C12CO2` (stereo not given) here?
Its growth inhibition is -1.15% (inactive).

For `OCCN=Cc1ccccc1O.OCCN=Cc1ccccc1O.[Ni]`, which growth inhibition is on record?
The growth inhibition was 17.9% (inactive).

With `CN1C(=O)C2(Cc3cn(C45CC67SSC(CO)(C(=O)N6C4Nc4ccccc45)N(C)C7=O)c4ccccc34)SSC1(CO)C(=O)N2C` (stereo not given) as the compound, how does the growth inhibition read?
Its growth inhibition is 90.3% (active).

For `COC(=O)C1(C(=O)OC)ON1C(C)(C)C` (stereo not given), which growth inhibition is on record?
The growth inhibition was -17.6% (inactive).

For `Oc1c(Cl)cc(Cl)cc1C1N(Cc2ccc(N(CCCl)CCCl)cc2)CCCN1Cc1ccc(N(CCCl)CCCl)cc1`, which growth inhibition is on record?
Its growth inhibition is 23.4% (inactive).

Which growth inhibition does the source give for `CCCCN(CCCC)CC(O)c1ccc(Cl)c(Cl)c1` (stereo not given) here?
The growth inhibition was 28.9% (inactive).

Which growth inhibition does the source give for `COP(=O)(NC(C)=O)OC` here?
Its growth inhibition is -4.5% (inactive).

With `CCOC(=O)C[CH2][Sn]([Cl])([Cl])[Cl]` as the compound, how does the growth inhibition read?
Its growth inhibition is 21.1% (inactive).

Test: NCI Yeast Anticancer Drug Screen. Data for the cln2 rad14 strain (AID 165);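 note: 0% = growth equal to vehicle treated cultures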
Conditions: S. cerevisiae cln2 rad14 strain, at 50.0 µM, stronger effect = higher value
Procedure, shortened: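 Each compound was tested on cln2 rad14 yeast. Inhibition of growth was calculated against vehicle-exposed controls.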

For `O=[As]c1ccc(C(=O)O)cc1` (stereo not given), which growth inhibition is on record?
The growth inhibition was 19.3% (inactive).

With `CCCC[As](CCCC)SC1OC(COC(C)=O)C(OC(C)=O)C(OC(C)=O)C1OC(C)=O` (stereo not given) as the compound, how does the growth inhibition read?
Its growth inhibition is 96.9% (active).

With `O=C([O-])c1ccccc1Nc1ccccn1.O=C([O-])c1ccccc1Nc1ccccn1.[Ni+2]` as the compound, how does the growth inhibition read?
The growth inhibition was 8.15% (inactive).

For `Nc1cc(N)c([N+](=O)[O-])cc1[N+](=O)[O-]`, which growth inhibition is on record?
Its growth inhibition is 5.75% (inactive).

For `C(#CCN1CCCCCC1)CN1CCCCCC1`, which growth inhibition is on record?
Its growth inhibition is -8.85% (inactive).

With `Cc1ccc(OP(=O)(Oc2ccc(C)c(C)c2)Oc2ccc(C)c(C)c2)cc1C` as the compound, how does the growth inhibition read?
Its growth inhibition is -8.95% (inactive).

With `CCCCC(CC)C(=O)O` (stereo not given) as the compound, how does the growth inhibition read?
Its growth inhibition is 0.2% (inactive) and 6% (inactive).

For `Nc1ncnc2c1ncn2C1OC(CO)C2NP(=O)(N(CCCl)CCCl)OC21` (stereo not given), which growth inhibition is on record?
Its growth inhibition is -8.1% (inactive) and 5.15% (inactive).

With `NCCN.NCCN.[Cl-].[O]=[Re]=[O]` as the compound, how does the growth inhibition read?
Its growth inhibition is -62.5% (inactive).

For `Br[CH](Br)[Hg][c]1ccccc1`, which growth inhibition is on record?
The growth inhibition was 99.2% (active).

With `CCCCOC1OCN(C2CCCCC2)CC1(C)C` (stereo not given) as the compound, how does the growth inhibition read?
The growth inhibition was 13.7% (inactive).

For `O=C(NP(=O)(N1CC1)N1CC1)c1cc(I)ccc1I`, which growth inhibition is on record?
Its growth inhibition is -27.7% (inactive).

For `Cc1cc(N(C)CCCl)ccc1N=Nc1ccccc1C(=O)O`, which growth inhibition is on record?
The growth inhibition was 6% (inactive).

For `CCCOC(=O)c1cncn1C(C)c1ccccc1` (stereo not given), which growth inhibition is on record?
Its growth inhibition is 10.7% (inactive).

With `CC[N+]1(CC)CC[N+](CC)(CC)CC1` as the compound, how does the growth inhibition read?
The growth inhibition was -9.05% (inactive).

For `NC(N)=N/N=C/C(=N\N=C(N)N)C(O)C(O)C(O)C(O)CO` (stereo not given), which growth inhibition is on record?
Its growth inhibition is -22.6% (inactive) and 15.1% (inactive).

Which growth inhibition does the source give for `N.O=S(=O)(O)O.[Al]` here?
The growth inhibition was -3.8% (inactive).

For `CC(C)OC(=S)S.[Cu+2]`, which growth inhibition is on record?
Its growth inhibition is -31.6% (inactive).

Which growth inhibition does the source give for `CC1=CC(C(=O)O)P(C)(=O)C1` (stereo not given) here?
Its growth inhibition is -11.6% (inactive).

For `C[CH2][Sn]([CH2]C)([n]1c(C)nc2ccccc21)[n]1c(C)nc2ccccc21`, which growth inhibition is on record?
Its growth inhibition is 0.3% (inactive).

Which growth inhibition does the source give for `CCC[As](=O)(O)CC(C)C` here?
The growth inhibition was 13.2% (inactive).

Which growth inhibition does the source give for `C1CC[N-]CC1.C1CC[N-]CC1.[Cl][Pd][Cl]` here?
The growth inhibition was -23.6% (inactive).

For `O=C(O)c1ccccc1`, which growth inhibition is on record?
The growth inhibition was -10.7% (inactive) and -12% (inactive).

For `O=C(CCl)Oc1ccccc1Cl`, which growth inhibition is on record?
The growth inhibition was -42.9% (inactive).

For `N#CCCCBr`, which growth inhibition is on record?
Its growth inhibition is -13.8% (inactive).

Which growth inhibition does the source give for `CCCCOCN(COCCCC)C(C)Cc1ccccc1` (stereo not given) here?
Its growth inhibition is 11.1% (inactive).

For `CC(O)CN(CCN(CC(C)O)CC(C)O)CC(C)O.O=[N+]([O-])O.[Cu+2]` (stereo not given), which growth inhibition is on record?
Its growth inhibition is -35.6% (inactive).

With `CC1CCC(OC(=O)CCl)CC1` (stereo not given) as the compound, how does the growth inhibition read?
The growth inhibition was 7.45% (inactive).

Which growth inhibition does the source give for `O=[N+]([O-])c1ccc(CCl)cc1` here?
The growth inhibition was -15% (inactive).

With `CCN(CC)CCN(Cc1ccccc1)C(=O)C(O)(c1ccccc1)c1ccccc1` as the compound, how does the growth inhibition read?
Its growth inhibition is -39.4% (inactive).

For `[Cl][Sn]([Cl])([c]1ccccc1)[c]1ccccc1`, which growth inhibition is on record?
The growth inhibition was -35.4% (inactive) and 95.2% (active).

Which growth inhibition does the source give for `O=NN1CCNCC1` here?
Its growth inhibition is -24.5% (inactive) and -9.25% (inactive).

For `C=C(C)C(=O)OCC12CCC(C)=CC1OC1C(=O)C(OC(=O)C(=C)C)C2(C)C12CO2` (stereo not given), which growth inhibition is on record?
Its growth inhibition is 2.75% (inactive).

For `OCCN=Cc1ccccc1O.OCCN=Cc1ccccc1O.[Ni]`, which growth inhibition is on record?
Its growth inhibition is -26.4% (inactive).

For `CN1C(=O)C2(Cc3cn(C45CC67SSC(CO)(C(=O)N6C4Nc4ccccc45)N(C)C7=O)c4ccccc34)SSC1(CO)C(=O)N2C` (stereo not given), which growth inhibition is on record?
Its growth inhibition is 89.2% (active).

Which growth inhibition does the source give for `COC(=O)C1(C(=O)OC)ON1C(C)(C)C` (stereo not given) here?
The growth inhibition was -57.8% (inactive).

With `Oc1c(Cl)cc(Cl)cc1C1N(Cc2ccc(N(CCCl)CCCl)cc2)CCCN1Cc1ccc(N(CCCl)CCCl)cc1` as the compound, how does the growth inhibition read?
The growth inhibition was -3.25% (inactive).

With `CCCCN(CCCC)CC(O)c1ccc(Cl)c(Cl)c1` (stereo not given) as the compound, how does the growth inhibition read?
The growth inhibition was 41.3% (inactive).

For `COP(=O)(NC(C)=O)OC`, which growth inhibition is on record?
The growth inhibition was -45.8% (inactive).

Which growth inhibition does the source give for `CCOC(=O)C[CH2][Sn]([Cl])([Cl])[Cl]` here?
The growth inhibition was 12.3% (inactive).
